# Measurements published in PubChem BioAssay AID1259416 (Broad Institute, 2018).
# Where “and” joins values, the source holds several entries; their conditions need not be identical. Equal entries are not always repeated. Among all 69,000 compounds or so, about 2,600 (3.8%) were called active. The entries come from a sample that favours actives as a whole. Values without a mark were called inactive. Cut-off read from the data, not from the text of the source: active = activity change below about -70% (passing the limit was not always enough); inconclusive = no clear call, values can overlap the other calls.
# Assay: inhibitors of Toxoplasma growth in IFN-γ-primed hosts – cell-based, primary screen (AID 1259416);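 note: host cells are HeLa cells infected with Toxoplasma gondii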
# Settings: Toxoplasma gondii growth in IFN-gamma-treated host cells; hits give low values; concentration not given here
row,SMILES,"activity change, negative = inhibition"
1,Cc1ccc(C(=O)Nc2ccc(Oc3ccc(C(C)(C)C)cc3)nc2)cc1,-31.5%
2,Cc1nn(C)cc1-c1ccnc(NCC2CCN(Cc3ccccc3)C2)n1 (centres undefined),-13.6%
3,COc1ccc2c3c(n(C)c2c1)[C@H](CO)N(C(=O)Nc1cccc(F)c1)CC31CN(Cc2nccs2)C1,-24.3%
4,Cc1ccc(-c2nn(C(C)(C)C)c3ncnc(N)c23)cc1,-84% (active) and -73.5% (active)
5,Cc1ccc(Cl)cc1NC(=O)CN1C(=O)CCc2cc(S(=O)(=O)N3CCCCC3)ccc21,0.0244%
6,COc1ccc(Cl)cc1S(=O)(=O)N1CCC(c2nc(C(=O)N(C)C)c(C)o2)CC1,-56%
7,CC(=O)N1CCCCN2[C@H](CO)[C@H](c3ccc(-c4ccccc4)cc3)[C@@H]2C1,12.2%
8,CCCCN(Cc1ccccc1)C(=O)c1cc2cccnc2n(Cc2ccc(Cl)cc2)c1=O,28.6%
9,CC(=O)NC1(c2ccc(F)cc2)CCN(Cc2ccc(Oc3ncccn3)cc2)CC1,9.39%
10,COc1cc(CN(C)Cc2ncccc2C)cc(OC)c1,-4.74%
11,O=C(C1CCOCC1)N1CC(=O)N2[C@H](CO)[C@H](c3ccc(C#CC4CCCCC4)cc3)[C@H]2C1,19.2%
12,Cn1nc(C(=O)O)c2ccccc2c1=O,58.7%
13,Cc1nc2ccccc2c(=O)n1-c1cccc2ccccc12,0.633%
14,O=C(/C=C/c1ccc(CN(CCO)CCc2c[nH]c3ccccc23)cc1)NO,-85.7% (active)
15,O=C(NCCc1c[nH]c2ccccc12)c1cc(=O)nc2sc(N3CCCC3)nn12,5.09%
16,CCN1CCN(c2ncnc3sc(C(=O)NCCc4c[nH]c5ccc(Cl)cc45)c(C)c23)CC1,-83.1% (active)
17,CCn1c(=O)c(-c2nc(-c3ccc(F)c(Cl)c3)no2)c(O)c2ccccc21,-48.5%
18,Clc1cccnc1-c1cccc2[nH]ccc12,9.34%
19,CCN(CC)c1ncnc2c1cnn2CC(=O)NCc1ccccc1,-95.8% (active)
20,Cc1nn(C)c(C)c1CCC(=O)N[C@H]1CCC(=O)NC1c1cccnc1 (some centres undefined),85.1%

row,SMILES,"activity change, negative = inhibition"
1,Cn1c(=O)c(-c2nc(-c3cccs3)no2)c(O)c2ccccc21,67.9%
2,CN1C(=O)CCc2cc(C(=O)NCc3cccc(Cl)c3)ccc21,-50%
3,COc1cc2c(cc1CNC(=O)c1cc3n(n1)CCCN(C)C3)CCC2,5.16%
4,Cc1ccccc1-c1nc2ccc(-n3cnnc3)cc2o1,-95.3% (active)
5,O=C(CCn1cnnn1)NCc1cnn2ccccc12,1.34%
6,C[C@@H]1CN([C@@H](C)CO)S(=O)(=O)c2ccc(C#Cc3cccc(F)c3)cc2O[C@H]1CN(C)S(=O)(=O)c1cn(C)cn1,-31.1%
7,Cc1nc(OCC(=O)Nc2cccc(Cl)c2)c2ccccc2n1,-0.194%
8,Cc1cccc(C2c3[nH]c4ccccc4c3CCN2C(=O)C(=O)CCc2ccccc2)n1 (centres undefined),-13.8%
9,CC(C)(O)c1cn(C2CCN(C(=O)CCc3ccncc3)CC2)nn1,5.1%
10,C[C@H](CO)N1C[C@H](C)[C@@H](CN(C)Cc2ccncc2)OCCCC[C@H](C)Oc2ccc(NS(=O)(=O)c3ccc(Cl)cc3)cc2C1=O,-94.1% (active)
11,COc1cc(NC(=O)Nc2cccc(CNC(=O)O[C@H]3CCOC3)c2)ccc1-c1cnco1,-72.9% (active)
12,CC(C)NC(=O)COc1cccc(-c2nc(Nc3ccc4[nH]ncc4c3)c3ccccc3n2)c1,-76.1% (active)
13,O=S(=O)(CCSCc1ccc(Cl)cc1)CCSCc1ccc(Cl)cc1,-10%
14,Oc1c(Cl)cc(Cl)c(Cl)c1Cc1c(O)c(Cl)cc(Cl)c1Cl,-85.3% (active) and -87.1% (active) and -96% (active)
15,Fc1ccc(Cl)cc1-c1nc(Nc2ccncc2)c2nccnc2n1,-81% (active)
16,Cn1nc(C2CCN(c3cnccn3)CC2)n(-c2ccccc2)c1=O,2.02%
17,Cc1cccc(C)c1-c1c(-c2ccccc2)ncn1CCCCN,-13.6%
18,Cc1cccc(Nc2nc(C(=O)Nc3cccc4c3CCCC4)nc3ccccc23)c1,-67.4%
19,C=CCOCC1c2c(ncn2C(C)C)CCN1C(=O)CC (centres undefined),-6.91%
